# Experimental data published in the supplement of paper PMC8728848.
# The sample as a whole holds a higher share of the strongest signals than the screen did.
# B1: AntigenI/IIC123 (Streptococcus mutans), C9E3B4 (protein)
# chain: MASMTGGQQMGRIHFHYFKLAVQPQVNKEIRNNNDINIDRTLVAKQSVVKFQLKTADLPAGRDETTSFVLVDPLPSGYQFNPEATKAASPGFDVTYDNATNTVTFKATAATLATFNADLTKSVATIYPTVVGQVLNDGATYKNNFTLTVNDAYGIKSNVVRVTTPGKPNDPDNPNNNYIKPTKVNKNENGVVIDGKTVLAGSTNYYELTWDLDQYKNDRSSADTIQKGFYYVDDYPEEALELRQDLVKITDANGNEVTGVSVDNYTNLEAAPQEIRDVLSKAGIRPKGAFQIFRADNPREFYDTYVKTGIDLKIVSPMVVKKQMGQTGGSYENQAYQIDFGNGYASNIIINNVPKINPKKDVTLTLDPADTNNVDGQTIPLNTVFNYRLIGGIIPADHSEELFEYNFYDDYDQTGDHYTGQYKVFAKVDITFKDGSIIKSGAELTQYTTAEVDTAKGAITIKFKEAFLRSVSIDSAFQAESYIQMKRIAVGTFENTYINTVNGVTYSSLEHHHHHH
# Columns and labels:
# Experiment in all cases: glycan array binding signal (z-score within array); higher = stronger binding
# Settings in all cases: glycan notation: IUPAC condensed, linker removed
# [1] = biological target: Gal(b1-4)GlcNAc(b1-3)Gal(b1-4)GlcNAc(b1-3)Gal(b1-4)GlcNAc(b1-2)[Gal(b1-4)GlcNAc(b1-3)Gal(b1-4)GlcNAc(b1-3)Gal(b1-4)GlcNAc(b1-6)]Man(a1-6)[Gal(b1-4)GlcNAc(b1-3)Gal(b1-4)GlcNAc(b1-3)Gal(b1-4)GlcNAc(b1-2)Man(a1-3)]Man(b1-4)GlcNAc(b1-4)[Fuc(a1-6)]GlcNAc
# Procedure, shortened: (§1)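 Arrays were curated from the Consortium for Functional Glycomics database, 3228 in total, and kept only where the protein sequence was available. Binding is expressed as a within-array Z-score. This score was averaged across arrays of the same protein sequence at different concentrations or buffers and across linkers, and negative values can be read as non-binding.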
# [2] = biological target: Gal(b1-4)GlcNAc(b1-3)Gal(b1-4)GlcNAc(b1-3)Gal(b1-4)GlcNAc(b1-3)Gal(b1-4)GlcNAc(b1-2)[Gal(b1-4)GlcNAc(b1-3)Gal(b1-4)GlcNAc(b1-3)Gal(b1-4)GlcNAc(b1-3)Gal(b1-4)GlcNAc(b1-6)]Man(a1-6)[Gal(b1-4)GlcNAc(b1-3)Gal(b1-4)GlcNAc(b1-3)Gal(b1-4)GlcNAc(b1-3)Gal(b1-4)GlcNAc(b1-2)Man(a1-3)]Man(b1-4)GlcNAc(b1-4)[Fuc(a1-6)]GlcNAc
# Procedure, shortened: as §1
# [3] = biological target: Gal(b1-4)GlcNAc(b1-3)Gal(b1-4)GlcNAc(b1-3)Gal(b1-4)GlcNAc(b1-3)Gal(b1-4)GlcNAc(b1-3)Gal(b1-4)GlcNAc(b1-2)[Gal(b1-4)GlcNAc(b1-3)Gal(b1-4)GlcNAc(b1-3)Gal(b1-4)GlcNAc(b1-3)Gal(b1-4)GlcNAc(b1-3)Gal(b1-4)GlcNAc(b1-6)]Man(a1-6)[Gal(b1-4)GlcNAc(b1-3)Gal(b1-4)GlcNAc(b1-3)Gal(b1-4)GlcNAc(b1-3)Gal(b1-4)GlcNAc(b1-3)Gal(b1-4)GlcNAc(b1-2)Man(a1-3)]Man(b1-4)GlcNAc(b1-4)[Fuc(a1-6)]GlcNAc
# Procedure, shortened: as §1
# [4] = biological target: Gal3S(b1-4)Glc
# Procedure, shortened: as §1
# [5] = biological target: Gal3S(b1-4)[Fuc(a1-3)]Glc6S
# Procedure, shortened: as §1
# [6] = biological target: Gal6S(b1-4)Glc
# Procedure, shortened: as §1
# [7] = biological target: GalNAc3S(b1-4)GlcNAc
# Procedure, shortened: as §1
# [8] = biological target: GlcNAc(b1-3)Gal(b1-4)GlcNAc(b1-2)Man(a1-3)[GlcNAc(b1-3)Gal(b1-4)GlcNAc(b1-2)Man(a1-6)]Man(b1-4)GlcNAc(b1-4)GlcNAc
# Procedure, shortened: as §1
# [9] = biological target: GlcNAc(b1-3)GalNAc
# Procedure, shortened: as §1
# [10] = biological target: Man(a1-3)[Man(a1-6)]Man(b1-4)GlcNAc(b1-4)[Fuc(a1-6)]GlcNAc
# Procedure, shortened: as §1
# [11] = biological target: Neu5Ac(a2-3)Gal(b1-3)GlcNAc(b1-2)Man(a1-3)[GlcNAc(b1-4)][Neu5Ac(a2-3)Gal(b1-3)GlcNAc(b1-2)Man(a1-6)]Man(b1-4)GlcNAc(b1-4)GlcNAc
# Procedure, shortened: as §1
# [12] = biological target: Neu5Ac(a2-3)Gal(b1-3)GlcNAc(b1-4)Gal(b1-4)Glc
# Procedure, shortened: as §1
# [13] = biological target: Neu5Ac(a2-3)Gal(b1-4)GlcNAc(b1-2)Man(a1-3)[Neu5Ac(a2-6)Gal(b1-4)GlcNAc(b1-2)Man(a1-6)]Man(b1-4)GlcNAc(b1-4)GlcNAc
# Procedure, shortened: as §1
# [14] = biological target: Neu5Ac(a2-3)Gal(b1-4)GlcNAc(b1-2)[Neu5Ac(a2-3)Gal(b1-4)GlcNAc(b1-6)]Man(a1-6)[Neu5Ac(a2-3)Gal(b1-4)GlcNAc(b1-2)Man(a1-3)][GlcNAc(b1-4)]Man(b1-4)GlcNAc(b1-4)GlcNAc
# Procedure, shortened: as §1
# [15] = biological target: Neu5Ac(a2-3)Gal(b1-4)GlcNAc(b1-3)Gal(b1-4)GlcNAc(b1-3)Gal(b1-4)GlcNAc
# Procedure, shortened: as §1
# [16] = biological target: Neu5Ac(a2-3)Gal(b1-4)[Fuc(a1-3)]GlcNAc(b1-2)Man
# Procedure, shortened: as §1
# [17] = biological target: Neu5Ac(a2-3)GalNAc(b1-4)GlcNAc
# Procedure, shortened: as §1
# [18] = biological target: Neu5Ac(a2-6)Gal
# Procedure, shortened: as §1
# [19] = biological target: Neu5Ac(a2-6)Gal(b1-4)GlcNAc(b1-2)Man(a1-3)[GlcNAc(b1-4)][Neu5Ac(a2-6)Gal(b1-4)GlcNAc(b1-2)Man(a1-6)]Man(b1-4)GlcNAc(b1-4)GlcNAc
# Procedure, shortened: as §1
# [20] = biological target: Neu5Ac9Ac(a2-6)Gal(b1-4)GlcNAc
# Procedure, shortened: as §1
# [21] = biological target: Neu5Gc(a2-3)Gal(b1-4)GlcNAc
# Procedure, shortened: as §1
# [22] = biological target: Neu5Gc(a2-6)GalNAc
# Procedure, shortened: as §1
# [23] = biological target: Neu5Gc(a2-8)Neu5Gc(a2-6)Gal(b1-4)GlcNAc
# Procedure, shortened: as §1
# [24] = biological target: Neu5Gc(b2-6)Gal(b1-4)GlcNAc
# Procedure, shortened: as §1
binder,measurement,setting,value
B1,glycan array binding signal (z-score),[1],3.08
same,glycan array binding signal (z-score),[2],2.31
same,glycan array binding signal (z-score),[3],4.43
same,glycan array binding signal (z-score),[4],-0.499
same,glycan array binding signal (z-score),[5],2.84
same,glycan array binding signal (z-score),[6],-0.033
same,glycan array binding signal (z-score),[7],-1.45
same,glycan array binding signal (z-score),[8],0.67
same,glycan array binding signal (z-score),[9],-0.207
same,glycan array binding signal (z-score),[10],-0.768
same,glycan array binding signal (z-score),[11],0.141
same,glycan array binding signal (z-score),[12],-0.775
same,glycan array binding signal (z-score),[13],-0.814
same,glycan array binding signal (z-score),[14],-1.1
same,glycan array binding signal (z-score),[15],-0.469
same,glycan array binding signal (z-score),[16],-0.89
same,glycan array binding signal (z-score),[17],0.443
same,glycan array binding signal (z-score),[18],4.55
same,glycan array binding signal (z-score),[19],-0.868
same,glycan array binding signal (z-score),[20],-1.27
same,glycan array binding signal (z-score),[21],-1.14
same,glycan array binding signal (z-score),[22],-0.987
same,glycan array binding signal (z-score),[23],-0.326
same,glycan array binding signal (z-score),[24],-0.257
